The campaign covered roughly 39,000 compounds. About 3,300 (8.5%) were called active. Shown is part of a subset that was picked to be rich in actives.

This assay deals with HepG2. As to the kind of experiment: cytotoxicity call (relative viability < 0.9). Conditions: 10 µM.
`CCNC(=O)[C@H]1[C@H](CO)[C@H]2Cn3c(ccc(-c4cccc(OC)c4)c3=O)[C@H]2N1S(C)(=O)=O`: the cytotoxicity call was “inactive”.
The value for `Cn1cnc([N+](=O)[O-])c1Sc1[nH]cnc2ncnc1-2` was “active”.
As for `C[C@H]1CN([C@@H](C)CO)C(=O)Cc2cc(NS(=O)(=O)c3ccccc3)ccc2O[C@H]1CN(C)Cc1ccc(-c2ccccc2)cc1`, the entry is “active”; as for `C[C@H](CO)N1C[C@H](C)[C@@H](CN(C)C(=O)Nc2ccc(F)cc2)OCc2ccccc2-c2c(n(C)c3ccccc23)C1=O`, “inactive”.
As for `C[C@H]1CN([C@@H](C)CO)S(=O)(=O)c2ccc(C#Cc3ccncc3)cc2O[C@@H]1CN(C)C(=O)c1ccncc1`, the cytotoxicity call was “active”.
For the compound `C[C@@H]1CN([C@H](C)CO)C(=O)Cc2cc(NC(=O)Nc3ccc(C(F)(F)F)cc3)ccc2O[C@H]1CN(C)S(C)(=O)=O`, the cytotoxicity call is “inactive”.
On to `CO[C@H]1CN(C)C(=O)c2cc(NC(=O)C3CC3)ccc2OC[C@H](C)N(C(=O)CN2CCOCC2)C[C@H]1C`, for which the cytotoxicity call was “inactive”.
Take `COc1ccc(NC(=O)Nc2cccc3c2O[C@H](CN(C)Cc2ccc(Oc4ccccc4)cc2)[C@H](C)CN([C@@H](C)CO)C3=O)cc1`: the cytotoxicity call is “inactive”.
`NCc1cnc(Nc2ccccc2)nc1`: the cytotoxicity call was “inactive”.
On to `C[C@@H]1CN([C@H](C)CO)C(=O)c2cc(NC(=O)NC3CCCCC3)ccc2O[C@@H](C)CCCCO[C@H]1CN(C)S(=O)(=O)c1ccc(Cl)cc1`, for which the cytotoxicity call is “active”.
Regarding `C[C@@H]1CN([C@H](C)CO)C(=O)c2cc(NC(=O)CCN3CCOCC3)ccc2O[C@@H]1CN(C)Cc1ccc2c(c1)OCO2`, the cytotoxicity call was “inactive”.
With `NNC(=O)c1ccccc1O`, the cytotoxicity call is “inactive”.
Consider `C[C@@H]1CN([C@H](C)CO)C(=O)c2cc(NC(=O)Nc3ccc4c(c3)OCO4)ccc2O[C@@H](C)CCCCO[C@@H]1CN(C)CC1CCCCC1`, for which the cytotoxicity call is “inactive”.
For `COc1ccc(CN(C)C[C@H]2OCCCC[C@H](C)Oc3ccc(NC(=O)Nc4ccc5c(c4)OCO5)cc3C(=O)N([C@@H](C)CO)C[C@@H]2C)cc1`, the cytotoxicity call was “active”.
As for `C[C@H]1CN([C@@H](C)CO)C(=O)Cc2cc(NC(=O)Nc3ccc(F)cc3)ccc2O[C@@H]1CN(C)C(=O)Nc1ccc(C(F)(F)F)cc1`, the entry is “inactive”; as for `C[C@@H]1CN([C@H](C)CO)C(=O)c2cc(NC(=O)Cc3ccccc3)ccc2O[C@H]1CN(C)Cc1ccc(C(F)(F)F)cc1`, “inactive”.
For the compound `Cc1noc(C)c1NC(=O)Nc1ccc2c(c1)C(=O)N([C@@H](C)CO)C[C@H](C)[C@H](CN(C)Cc1ccc(C(F)(F)F)cc1)O2`, the cytotoxicity call is “inactive”.
Turning to `Cc1ccc(S(=O)(=O)N(C)C[C@H]2Oc3c(NC(=O)C4CCOCC4)cccc3C(=O)N([C@H](C)CO)C[C@H]2C)cc1`, the cytotoxicity call is “inactive”.
As for `C[C@@H]1CN([C@@H](C)CO)C(=O)c2c(c3ccccc3n2C)-c2ccccc2CO[C@H]1CN(C)Cc1ccc(C(F)(F)F)cc1`, the entry is “inactive”; as for `Cl.NCCc1ccc(O)c(O)c1`, “active”.
As for `O=C(C[C@H]1C[C@H]2c3cc(NC(=O)Cc4ccncc4)ccc3O[C@H]2[C@@H](CO)O1)NCc1ccc2c(c1)OCO2`, the entry is “inactive”; as for `C[C@H](CO)N1C[C@H](C)[C@@H](CN(C)C(=O)Nc2cccc3ccccc23)OCCCC[C@H](C)Oc2ccc(NS(=O)(=O)c3ccccc3)cc2C1=O`, “inactive”.
On to `C[C@@H]1CN([C@H](C)CO)C(=O)c2cc(NS(=O)(=O)c3ccccc3)ccc2O[C@H]1CN(C)S(=O)(=O)c1cn(C)cn1`, for which the cytotoxicity call is “inactive”.
As to `Cl.Cl.Fc1ccc(C(c2ccc(F)cc2)N2CCN(CC=Cc3ccccc3)CC2)cc1`, the cytotoxicity call was “inactive”.
In the case of `C[C@@H]1CCCCO[C@H](CN(C)CC2CC2)[C@@H](C)CN([C@H](C)CO)C(=O)c2cc(NC(=O)Nc3ccccc3)ccc2O1`, the cytotoxicity call is “inactive”.
Consider `C[C@@H]1CN([C@@H](C)CO)S(=O)(=O)c2ccc(C#CCC3CCCC3)cc2O[C@@H]1CN(C)C(=O)CN(C)C`, for which the cytotoxicity call was “active”.

Source of the values: the antibiotic and cytotoxicity screens of Wong et al. (2023).
